Source: PubChem BioAssay
In the library only some 2.9% were active in any assay of this set; here they are far more common.
D3 ag – agonists of human D3 dopamine receptor; P35462; D3R DiscoveRx beta-arrestin cells, luminescence, 90 min; max activation, %; 410,000 tested, 0.58% active; AID 652048; in the data active = max activation above about 30%; note: 0% is about no effect
Target sequence (P35462 whole entry, looked up): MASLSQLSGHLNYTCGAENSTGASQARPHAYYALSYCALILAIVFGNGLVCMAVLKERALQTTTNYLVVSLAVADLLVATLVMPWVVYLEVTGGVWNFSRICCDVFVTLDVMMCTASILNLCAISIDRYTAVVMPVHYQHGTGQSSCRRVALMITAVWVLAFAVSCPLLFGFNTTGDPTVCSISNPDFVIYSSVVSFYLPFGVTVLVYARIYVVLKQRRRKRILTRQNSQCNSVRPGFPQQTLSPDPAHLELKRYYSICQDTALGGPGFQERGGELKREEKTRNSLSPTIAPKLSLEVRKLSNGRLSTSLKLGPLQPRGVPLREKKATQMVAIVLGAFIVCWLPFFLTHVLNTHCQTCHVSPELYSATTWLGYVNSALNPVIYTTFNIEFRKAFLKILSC
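Cells at 1500/well, incubated overnight, then treated with pinned compounds (dopamine as control) for 90 min at 37 degrees C. DiscoveRx reagent added for 30 - 60 minutes at room temperature; luminescence read.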
DRD3 antagonist – antagonists of human D3 dopamine receptor; AID 652054; D3R cells, DiscoveRx beta-arrestin luminescence, antagonist mode; hits give low values; 360,000 tested, 2.5% active; max response, negative = inhibition, %; in the data active = max response below about -50%; inconclusive = no clear call, values can overlap the other calls; note: % is set by controls: 0 for no effect and ±100 for the full control effect
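Cells plated overnight at 1500 cells/well, then exposed to library compounds with dopamine controls for 90 minutes at 37 degrees C. DiscoveRx reagent added for 30–60 minutes at room temperature; luminescence read, quantitative HTS format.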
Integrin act MD – activators of alpha7 integrin expression for muscular dystrophy; 350,000 tested, 0.064% active; alpha7betagal myoblasts, beta-gal FDG fluorescence, 48 h; AID 624291; Potency, µM (top dose mostly 38.3 µM), for inactives: at the highest dose activation, usual class: activators; active = well fitted activation curve with a large enough effect; inconclusive = small, poorly fitted or top-dose-only effect; inactive = no such curve, though single readings can be large or run the other way;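 note: potency is the fitted concentration of half-maximal effect; 100% = response of the positive control SU9516; nearly all actives have a fitted effect of over 60% in size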
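Alpha7betagal+/- myoblasts (passage 13) were plated 16-24 hr, then exposed to compounds (1:260 dilution of DMSO stock) for 48 hours at 37C. After MPER lysis, β-galactosidase reporter activity was read as FDG fluorescence (ex 480/em 540) after 30 minutes.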
* hit, by the source's call; ? = inconclusive; nt = no result shown; [ ] = remark or other dose.

SMILES	D3 ag	DRD3 antagonist	Integrin act MD
COc1ccc(C(CNC(=O)COc2cccc(C(F)(F)F)c2)N2CCCC2)cc1 (stereo unspecified)	-26	-107*	23%
COc1cc(CN2CCNC(=O)C2CC(=O)NC2CCCCC2)cc(OC)c1 (stereo unspecified)	-15	?	-15%
Oc1ccc(Cc2ccc(Cl)cc2)c(O)c1	1	0	0%
CCn1cc(C(=O)NCC2CCCO2)c(=O)c2cc(S(=O)(=O)N(C)C)ccc21 (stereo unspecified)	5	14	10%
COc1cccc(CNC(=O)CC2C(=O)NCCN2Cc2ccoc2)c1OC (stereo unspecified)	3	14	-26%
CCOC(=O)c1c(NC(=O)CSc2nnc3c(Cl)cc(Cl)cn23)sc2c1CCC2	16	55	-41%
CN1c2ccccc2C(O)=C(C(=S)Nc2ccc(F)c(Cl)c2)S1(=O)=O	-3	9	29%
Cc1ccc(S(=O)(=O)N2CCOCC2)cc1C(=O)O	-12	37	14%[7.66 µM]
CSc1cc(C)c(OCC(=O)Nc2ccc(NC(C)=O)cc2)c(C)c1	-2	-52*	?
CCNc1nc(-c2sc(NC(=O)C(C)(C)C)nc2C)c(-n2cc(-c3ccccc3)nn2)s1	31*	180	nt
CS(=O)(=O)N1CCCC(C(=O)Nc2ccc(Br)cc2F)C1 (stereo unspecified)	-2	19	-14%
COc1ccc(NC(=O)Cc2coc3cc(C)cc(C)c23)c(OC)c1	2	nt	nt
COC(=O)Oc1c(Br)c(=O)oc2ccccc12	-1	-82*	-9%
Oc1ccc(N2CCN(CC(O)c3ccccc3)CC2)cc1 (stereo unspecified)	-2	2	0%
O=C(Cc1c(C(=O)O)[nH]c2ccccc12)Nc1cccc(C(F)(F)F)c1	1	nt	nt
C=C(C)COc1ccc(-c2[nH]ncc2Oc2ccccc2OCC)c(O)c1	-6	?	-46%
CCCNC(=O)C1(CC2CC(c3ccccc3)=NO2)CCN(C(=O)c2ccccc2)CC1 (stereo unspecified)	7	-22	-6%
O=C(COC(=O)Cc1ccsc1)NNC(=O)c1ccccc1	1	2	13%
CCS(=O)(=O)c1ccc2oc(Nc3cccc(OC)c3)nc2c1	0	-9	?
CS(=O)(=O)c1ccc(N2CCN(c3ccccn3)CC2)c([N+](=O)[O-])c1	-2	-7	0%
CCC1(C)CC2(CCCN(CCC(O)(c3ccccc3)c3ccccc3)C2)CCO1 (stereo unspecified)	0	-1	-39%
CCc1nc2ccccc2c(C(=O)OCC(=O)Nc2ccc(S(=O)(=O)N3CCOCC3)cc2)c1C	1	14	-48%
COc1ccc(-c2ccc(OC)c([C@H]3[C@H]4C=CC[C@@H](C)[C@@H]4C(=O)N3Cc3ccccc3)c2)cc1C	-32	0	-30%
CCC(CC)C(=O)Nc1ccc2nc(SCc3ccccc3)sc2c1	1	nt	nt
COc1ccccc1N1CCN(C(=O)COc2cccc3ccccc23)CC1	0	-1	0%
SMILES	D3 ag	DRD3 antagonist	Integrin act MD
O=C(CSc1nc2ccccc2s1)NC1CCS(=O)(=O)C1 (stereo unspecified)	2	-23	7%
CN(C)CCCNC(=O)C[C@H]1C[C@H](C(=O)N2CCOCC2)[C@@]2(C)c3[nH]c4cc(-c5ccco5)ccc4c3CCN2C1=O	9	-9	28%
Cc1c(C(=O)N/N=C/c2ccc(N(C)C)cc2)[nH]c2ccc(Cl)cc12	-10	58	-17%
Cc1ccc(NC(=O)CCSc2nc(-c3ccc4c(c3)OCO4)cc(C(F)(F)F)n2)c(C)c1	56*	nt	nt
c1ccc(-c2ccccc2OCCCN2CCOCC2)cc1	0	0	8%
Nc1nc2n(n1)C(c1cccs1)CC(c1ccccc1)N2 (stereo unspecified)	2	-64*	13%
CNC(=S)N/N=C1\C(=O)c2cccc3cccc1c23	-7	-55*	-57%
CC(C)NC(=O)c1ccc(-c2ccc(F)c(F)c2)c2ccoc12	8	18	nt
Cc1ccccc1-n1c(SCC(=O)NCC2CCCO2)nc2c([nH]c3ccccc32)c1=O (stereo unspecified)	-23	-82*	14%
CN1CCC(OC(=O)COc2ccc(C(C)(C)C)cc2)CC1	-58	-56*	-3%
CCCCOC(=O)Nc1nnc(-c2ccccc2OC)s1	-5	15	8%
CCOC(=O)CNC(=O)N1[C@H](c2cccs2)[C@@H](C)C(=O)[C@@H](C)[C@@H]1c1cccs1	-8	nt	nt
COc1c(C(=O)Nc2ccccc2N2CCOCC2)cc2ccccc2c1Br	3	9	27%
O=C(CN1CCCCCC1)Nc1ccc(F)c(F)c1	-14	-24	-20%
